Screening results deposited in PubChem by National Center for Advancing Translational Sciences (NCATS).
NPC1 prom act: NPC1 promoter activation. Huh7 NPC1 promoter luciferase reporter, 24 h. Potency, µM (titrated, usually from 9.22 µM), for inactives: at the highest dose activation, actives largely listed as activators. actives 2.4% (n = 320,000). AID 485313; note: % of control where 0% means no effect; nearly all actives have a fitted effect of over 60% in size
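Compounds in DMSO were transferred onto Huh7 NPC1-luciferase reporter cells pre-incubated 2 h; after 24 h at 37 °C, Amplite reagent was dispensed and luminescence recorded 10 min later.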
Rab9 prom act: Rab9 promoter activation. Potency, µM (titrated, usually from 9.22 µM), for the others: at the top dose activation, negative = inhibition, usual class: activators. Huh7 Rab9 promoter-luciferase reporter, luminescence, 24 h. actives 2.8% (n = 320,000). AID 485297; note: % of control where 0% means no effect; nearly all actives have a fitted effect of over 60% in size
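Cells were plated at 1500 per well in reduced-serum medium with 10% FBS and left 2 h. Compound in DMSO was then added for 24 h at 37 °C. Reporter signal was read by luminescence after 10 min with luciferase detection reagent.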
FLuc modulator: inhibits or activates purified firefly luciferase, miR-21 counter-screen; P08659; purified FLuc, Km substrates, luminescence inhibition; Potency, µM (series often up to 57.5 µM), for inactives: top-dose activity change, negative = inhibition, usual class: inhibitors; actives 6.9% (n = 360,000);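 note: plate controls were vehicle for no effect and reference inhibitor for full effect; nearly all actives have a fitted effect of over 55% in size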
Target sequence (P08659 whole entry, looked up): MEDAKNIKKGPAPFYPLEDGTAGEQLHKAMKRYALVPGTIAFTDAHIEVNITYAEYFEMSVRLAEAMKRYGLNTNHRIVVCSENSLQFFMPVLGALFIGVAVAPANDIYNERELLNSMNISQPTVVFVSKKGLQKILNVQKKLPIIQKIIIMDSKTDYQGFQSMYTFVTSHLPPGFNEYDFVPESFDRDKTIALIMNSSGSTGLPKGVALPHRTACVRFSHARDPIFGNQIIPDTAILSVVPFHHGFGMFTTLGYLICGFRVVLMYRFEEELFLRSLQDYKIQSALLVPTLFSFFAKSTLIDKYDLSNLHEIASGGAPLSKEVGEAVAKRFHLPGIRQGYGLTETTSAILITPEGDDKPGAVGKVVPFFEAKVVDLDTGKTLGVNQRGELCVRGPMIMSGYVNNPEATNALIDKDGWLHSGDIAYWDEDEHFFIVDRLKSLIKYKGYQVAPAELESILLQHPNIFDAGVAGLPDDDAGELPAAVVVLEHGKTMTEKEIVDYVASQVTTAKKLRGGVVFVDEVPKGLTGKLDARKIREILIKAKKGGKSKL
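Purified P. pyralis luciferase, 10 nM final, with Km-level 10 uM D-luciferin and 10 uM ATP in 50 mM Tris acetate pH 7.5, 10 mM Mg acetate, 0.01% Tween-20, 0.05% BSA; 6-point qHTS titration about 60 µM downward; luminescence read.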
KinaseGlo FLuc: counter-screen: inhibitors of Kinase-Glo firefly luciferase; Kinase-Glo luciferase, ATP luminescence, 8 min; Potency, µM (titrated, usually from 38.3 µM), for inactives: at the top dose activity change, negative = inhibition, usual class: inhibitors; actives 0.28% (n = 200,000); AID 1379; note: % is set by controls: 0 for no effect and ±100 for the full control effect; nearly all actives have a fitted effect of over 60% in size
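Substrate mix (final 50 mM imidazole pH 7.2, 50 mM KCl, 7 mM MgCl2, 10 uM ATP, 0.01% Tween 20, 0.05% BSA) plus pin-tool compound, then Kinase-Glo detection mix; 8 min ambient, luminescence read.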
SMN2 splice up: SMN2 splice variant enhancement; AID 1458; HEK293 SMN2-luciferase splicing reporter, luminescence, 30-36 h; Potency, µM (top dose mostly 46.1 µM), without a hit: at the top dose activity change, positive = activation, usual class: activators; actives 2.8% (n = 210,000); note: % of control where 0% means no effect; nearly all actives have a fitted effect of over 55% in size
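HEK293 cells carry an SMN2 […]–luciferase reporter in which exon 7 inclusion puts luciferase in frame. Cells were plated 10-12 h before compound addition, then incubated 30-36 h at 37C. ONE-Glo luminescence was read; sodium butyrate at 4.5 mM final served as control.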
* hit, by the source's call; u = inconclusive; x = no result given; [ ] = remark or other dose. Most compounds without a hit are left out; they make up all but 7.3% or so of the library. Calls come from the whole dose curve; as a rule, active = well fitted curve in the direction sought with a large enough effect; inconclusive = small, poorly fitted or top-dose-only effect, or another doubt; inactive = no such curve, though single readings can be large; an effect the other way counts as inactive or inconclusive. Potency is the fitted concentration of half-maximal effect.

SMILES	NPC1 prom act	Rab9 prom act	FLuc modulator	KinaseGlo FLuc	SMN2 splice up
Cc1cccc(-n2ncc3c(N4CC(C)CC(C)C4)ncnc32)c1 (stereo unspecified)	2.24µM*	1.58µM*	5.36µM*	0.4%	u
CCC(C)(C)C(=O)Nc1nnc(CCc2ccccc2)s1	2.82µM*	3.98µM*	u	x	x
COc1ccc(CNc2cc(-c3ccc(OC)cc3)nc3nncn23)cc1	x	x	-18.0%	x	-16.8%
N=c1oc2cc(O)ccc2cc1C(=O)Nc1ccc(F)cc1	u	3.55µM*	2.69µM*	x	x
O=C(NCc1cccs1)c1ccc2c(=O)n3nc(Nc4ccccc4)sc3nc2c1	x	x	4.8%	x	x
O=S(=O)(Nc1cccc(-c2ccc(N3CCOCC3)nn2)c1)c1ccccc1C(F)(F)F	x	x	7.57µM*	x	x
Cc1ccc(-n2cc(CN3CCCN(C=O)CC3)c(-c3ccc(F)cc3)n2)cc1	-4.3%	-3.1%	u	0.5%	x
CC(CCN)(CCN)[N+](=O)[O-]	x	x	x	-5.5%[7.66 µM]	-12.7%[9.22 µM]
Cc1c(CCNC(=O)Cc2ccc(F)cc2)sc2nc(-c3ccc(F)cc3)nn12	x	x	-7.6%	x	x
Cc1ccc(N2CC(NC(=O)c3cccs3)CC2=O)cc1 (stereo unspecified)	x	x	6.6%	x	x
COc1ccc(-c2cc(C(=O)N3CCN(c4ccccc4O)CC3)c3ccccc3n2)cc1	3.16µM*	2µM*	0.675µM*	x	x
Cc1cccc(/C=C(\C#N)C(=O)Nc2ccccn2)c1	-1.0%	0.6%	u	x	x
CC(=O)c1ccc(NC(=O)c2c(C)nn(-c3ccccc3)c2Cl)cc1	-0.3%	-2.6%	-2.8%	-1.0%	x
COc1ccc(-c2nnc(NC(=O)c3ccc(F)cc3)o2)cc1	-8.2%	-9.5%	1.4%	1.5%	-29.7%
O=C(O)c1ccc(COc2ccc(CO)cc2Cl)cc1	u	4.47µM*	5.36µM*	1.5%	u
CC(C)(C)c1ccc(-c2nc(O)c(CC(=O)O)s2)cc1	-2.1%	17.2%	1.9µM*	x	x
Cc1ccc(Nc2c(-c3ccccn3)nc3ccc(Br)cn23)cc1	x	x	-0.3%	x	5.0%
CN(C)c1cccc(C(=O)NCC2CCCO2)c1 (stereo unspecified)	15.9%	26.9%	-3.7%	-1.3%	28.2µM*
Cc1cc(/C=C2/C(=N)N3C(=NC2=O)SN=C3S(C)(=O)=O)c(C)n1-c1ccccc1F	3.16µM*	3.16µM*	0.301µM*	-3.8%	12.6µM*
O=C(Nc1nc2ccccc2[nH]1)C1CCCO1 (stereo unspecified)	u	u	u	-12.6%	28.8%
Cn1c(SCn2nnc3ccccc3c2=O)nc2ccccc2c1=O	-6.3%	-13.7%	-7.9%	1.3%	-24.1%
Cc1ccc(Nc2nc3ccccc3s2)cc1	1µM*	0.708µM*	0.849µM*	-6.8%	2.82µM*
Cc1ccc(O)c(NC(=O)CCC2CCCCC2)c1	u	24.3%	7.57µM*	-13.4%	17.3%
CS(=O)(=O)C1=NSC2=NC(=O)/C(=C\c3ccc(OC(=O)c4ccco4)cc3)C(=N)N21	8.4%	16.6%	23.9µM*	x	x
CN1C(=O)/C(=C/c2ccc3c(c2)OCO3)N=C1c1ccccc1	0.2%	-2.0%	4.78µM*	-0.6%	8.3%
SMILES	NPC1 prom act	Rab9 prom act	FLuc modulator	KinaseGlo FLuc	SMN2 splice up
COc1ccccc1/C=C/C(=O)N1CCC(c2ccccc2)C1 (stereo unspecified)	u	u	9.53µM*	-1.6%	12.6µM*
Cc1ccc(-n2c(=O)c3sccc3n(Cc3cc(=O)n4cc(Cl)ccc4n3)c2=O)cc1F	-1.1%	-1.7%	1.5%	-3.7%	35.5µM*
COc1cc(OC)cc(-c2nc(SCC(=O)Nc3ccccc3F)n[nH]2)c1	-0.2%	-0.1%	0.9%	x	x
O=C(Nc1cccc([N+](=O)[O-])c1)C(=O)N1CCCCC1	u	1.26µM*	u	-26.3%	17.8µM*
Cc1nc(Nc2ccc(Cl)cc2)c2oc3ccccc3c2n1	11.9%	1.3%	-8.9%	x	x
Cc1ccsc1/C=N/NC(=O)CO	0.0%	-9.7%	-1.5%	-0.9%	4.7%
CCN1CCN(C(=O)c2ccc3c(c2)N(Cc2ccc(F)cc2)C(=O)c2ccccc2S3(=O)=O)CC1	x	x	0.9%	x	-10.7%
COc1cnc(-c2ccccn2)nc1N(C)c1ccccc1	-0.2%	1.3%[1.84 µM]	10.7µM*	x	x
Cc1ccccc1C(=O)N1CCC(N2CCN(Cc3ccc(F)cc3)C(=O)C2=O)CC1	x	x	-0.9%	x	x
Cc1nc(NC(=O)c2cccc(-c3cc4ccccc4oc3=O)c2)ccc1Br	u	u	-19.9%	-0.9%	u
NC(=O)c1ccc(NC(=O)Nc2ccc3c(c2)OCO3)cc1	u	u	23.9µM*	x	x
Cc1cccc(N=C2NN=C(c3ccc4c(c3)OCCO4)CS2)c1	2.82µM*	2.82µM*	1.2µM*	-20.4%	-3.4%
O=C(NCc1cccnc1)Nc1ccc(Cl)c(Cl)c1	18.1%	u	u	x	x
Cc1cc2oc(C(=O)Nc3nonc3C)c(C)c2cc1C	1.12µM*	3.98µM*	2.39µM*	x	x
O=c1c(-c2ccccc2)n[nH]c2ccccc12	2.24µM*	3.55µM*	9.53µM*	x	x
N#C/C(=C\c1ccc2c(c1)OCCO2)C(=O)Nc1nccs1	1.7%	0.8%	0.601µM*	x	x
CCCn1c(NC(=O)c2ccc(C)cc2)nc2ccccc21	18.6%	29.7%	-15.0%	0.0%	u
COc1ccc(C=C2c3ccccc3C(=O)c3ccccc32)c(OC)c1	-6.2%	-24.3%	-4.0%	x	x
CCOC(=O)Cc1c(C)nc2cc(-c3ccc(C(C)(C)C)cc3)[nH]n2c1=O	1.4%	10.2%	10.7µM*	-0.5%	-4.9%
COc1cc(/C=C/C(=O)Nc2cccc(S(=O)(=O)NC3=NCCCCC3)c2)ccc1OCC#N	1.0%	1.1%	-4.6%	x	x
O=C(N/N=C/c1c[nH]c2ccccc12)c1ccc(Cl)cc1	u	u	7.57µM*	x	x
Cc1ccc2nc(-c3ccccc3)cc(C(=O)NCCCn3ccnc3)c2c1	1.3%	0.3%	21.3µM*	-0.4%	x
COc1ccc(C(=O)NC(C)c2ccccc2)cc1Br (stereo unspecified)	0.0%	-0.3%	-3.2%	0.0%	-5.8%
CCc1ccc(C(=O)/C=C/NCc2ccc(F)cc2)cc1	18.0%	u	u	2.0%	26.6%
CCc1ccc2oc(-c3ccc(C)c(NC(=O)c4cc([N+](=O)[O-])ccc4N4CCOCC4)c3)nc2c1	x	x	1.69µM*	x	16.0%
CC(C)Cn1cc(NC(=O)N2CCN(c3cccc(Cl)c3)CC2)c2ccccc2c1=O	x	x	3.4%	x	x
Nc1cc(-c2nc3ncccc3o2)ccc1Cl	u	3.98µM*	19µM*	-15.8%	10µM*
COc1ccc(CC(=O)O/N=C(\N)c2ccccn2)cc1	10.1%	17.6%	12µM*	x	x
CC(=O)c1cccc(NC(=O)Nc2ccc3c(c2)OCO3)c1	3.55µM*	2.51µM*	4.78µM*	x	x
COCCn1cnnc1SCC(=O)Nc1ccc(N2CCCCC2)cc1	0.3%	-1.3%	19µM*	x	x
